Results: PubChem BioAssay (NCI)
About 79,000 compounds went through this panel and 15% of them were active in at least one assay; those are over-represented in the sample as a whole. Calls of active or inactive are those of the source. Cut-off read from the data, not from the text of the source: active = growth inhibition above about 70%; inactive = the rest.

What was measured:
[1] = NCI Yeast Anticancer Drug Screen. Data for the rad50 strain (AID 155);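 note: 0% = growth of vehicle-only cultures of the same strain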; conditions: S. cerevisiae rad50 strain growth inhibition; at 50.0 µM; active compounds read high
How it was run: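 DNA repair mutant yeast, compound exposure, growth read-out; inhibition is taken relative to vehicle.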

[2] = NCI Yeast Anticancer Drug Screen. Data for the mec2-1 strain (AID 157); conditions: S. cerevisiae mec2-1 strain, at 50.0 µM, active compounds read high
How it was run: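 Mutant yeast (mec2-1) grown with compound; growth inhibition relative to vehicle control reported.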

[3] = NCI Yeast Anticancer Drug Screen. Data for the sgs1 mgt1 strain (AID 161);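 note: 0% = growth of cultures given vehicle only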; conditions: S. cerevisiae sgs1 mgt1 strain, at 50.0 µM, active compounds read high
How it was run: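 Growth of a repair-deficient yeast mutant was monitored after compound treatment and expressed as inhibition relative to vehicle-treated cultures.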

[4] = NCI Yeast Anticancer Drug Screen. Data for the cln2 rad14 strain (AID 165);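 note: 0% = growth equal to vehicle treated cultures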; conditions: S. cerevisiae cln2 rad14 strain, at 50.0 µM, active compounds read high
How it was run: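 Readout is yeast growth inhibition versus vehicle-treated controls, using a strain with cln2 and rad14 alterations exposed to compound.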

[5] = NCI Yeast Anticancer Drug Screen. Data for the bub3 strain (AID 167); conditions: S. cerevisiae bub3 mutant strain, at 50.0 µM, active compounds read high
How it was run: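 In this screen, a yeast mutant lacking normal mitotic checkpoint function is challenged with compound. Relative growth versus vehicle gives the inhibition value.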

[6] = NCI Yeast Anticancer Drug Screen. Data for the mlh1 rad18 strain (AID 175); conditions: S. cerevisiae mlh1 rad18 strain growth inhibition; at 50.0 µM; active compounds read high
How it was run: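 Genetically defined yeast (DNA repair-deficient) exposed to compounds; growth inhibition determined relative to vehicle.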

Measured: growth inhibition

O=[N+]([O-])c1ccc(C2=NN(c3ccccc3)C(c3ccccc3)C2)cc1 (configuration not stated)
inactive: [1] 8% | [2] 3.1% | [3] 0.5% | [4] -5.9% | [5] 8.85% | [6] 4%

O=C1CCC(O)=C1O
inactive: [1] -7.75% | [2] -11.4% | [3] 2.3% | [4] 26.5% | [5] -2.35% | [6] -0.25%

CCCSCCC(N)C(=O)O (configuration not stated)
inactive: [1] -33.2% | [2] -15.9% | [3] 0.55% | [4] -5.7% | [5] -2.9% | [6] -4.95%

COc1cc(CSCC(=O)O)ccc1O
inactive: [1] 8.95% | [2] 7.15% | [3] 10.3% | [4] -19.4% | [5] -19.6% | [6] -23.8%

O=C(CCCN1CC=C(n2c(=O)[nH]c3ccccc32)CC1)c1cccs1
inactive: [1] 50.6% | [2] 29.2% | [3] 32.4% | [4] 19.9% | [5] 33.1% | [6] 42.8%

COc1ccc(/C=C/C(=O)c2ccc(F)cc2)cc1
inactive: [1] 8.85% | [2] -16.4% | [3] -12.4% | [4] -35.4% | [5] -6.5% | [6] 10.2%

COc1cc(C2=N/C(=C\c3cccc([N+](=O)[O-])c3)C(=O)O2)cc(OC)c1OC
inactive: [1] -0.45% | [2] -7.25% | [3] 11.6% | [4] -8.05% | [5] -0.2% | [6] -22.5%

COc1ccc([N+](=O)[O-])c2c(C)cc(=O)[nH]c12
inactive: [1] 32.1% | [2] 19.4% | [3] 21.9% | [4] -9.5% | [5] -23.6% | [6] 35.7%

Cc1ccc(C)c(NC(=O)Oc2ccc(C(=O)OCc3ccccc3)cc2)c1
active: [2] 90.8% | [3] 74.9% | [5] 96.5% | [6] 89.5%
inactive: [1] 66.8% | [4] 40.5%

CCCCNC(=O)c1ccc([N+](=O)[O-])cc1
inactive: [1] 29.3% | [2] 12% | [3] 13.4% | [4] 17.6% | [5] -16.8% | [6] -9.05%

O=C(CCc1ccccc1C(=O)O)c1ccccc1O
inactive: [1] 0.7% | [2] -9.55% | [3] -3.35% | [4] 17.2% | [5] 5.5% | [6] -7.6%

CC(=O)c1cc2c(cc1C)C(C)CCC2(C)C (configuration not stated)
inactive: [1] -7% | [2] -29.4% | [3] -9.6% | [4] -6.1% | [5] 1.9% | [6] -22.5%

Cc1c(N(C)C)ccc2c(=O)c3cccc(CC(=O)O)c3oc12
inactive: [1] 20% | [2] 21.7% | [3] -5.35% | [4] 8.6% | [5] -16.1% | [6] -5.05%

CCN(CC)CCCC(C)=O
inactive: [1] 9.25% | [2] 21.6% | [3] 28.2% | [4] 18.6% | [5] 13% | [6] 3.4%

COc1c2occc2c(N)c2ccc(=O)oc12
inactive: [1] -5.95% | [2] -4.4% | [3] -8.2% | [4] -14.5% | [5] -1.55% | [6] -9.95%

NC(Cc1ccc(O)cc1)C(=O)OCc1ccccc1 (configuration not stated)
inactive: [1] -6.45% | [2] 0.5% | [3] 15.1% | [4] -11.2% | [5] 34.2% | [6] -3.75%

O=C(O)CCCc1ccc2c(c1)oc1ccccc12
inactive: [1] -18.6% | [2] -6.3% | [3] 1.5% | [4] -18.6% | [5] 13.6% | [6] 20.9%

CSc1nc(=S)c2[nH]c(Cl)nc2[nH]1
inactive: [1] -1.8% | [2] 0.4% | [3] -6.9% | [4] -15.2% | [5] 16.4% | [6] 0.25%

CC(=O)CC(=O)OC1CCCC(C)C1 (configuration not stated)
inactive: [1] -9.55% | [2] 1% | [3] -17.9% | [4] -39.4% | [5] -22.8% | [6] -15.2%

O=C1C2CC3C(C2)C13
inactive: [1] -1.55% | [2] -6.9% | [3] -8.05% | [4] -5.9% | [5] -10.2% | [6] 11.5%

CNc1cc(S(=O)(=O)O)ccc1C
inactive: [1] 1.45% | [2] -4.45% | [3] -2.6% | [4] 3.9% | [5] 10.6% | [6] -5.05%

Nc1cc2c3c(cccc3c1Br)C(=O)OC2=O
active: [1] 99.5% | [2] 99.8% | [3] 99.7% | [4] 99.3% | [5] 99.7% | [6] 99.5%

O=C(O)c1cc(-c2ccc(-c3ccccc3)cc2)nc2cc3ccccc3cc12
inactive: [1] -15.7% | [2] -3.9% | [3] -2.15% | [4] -20.6% | [5] -54.9% | [6] 22%

CCC(C(C)O)[N+](=O)[O-] (configuration not stated)
inactive: [1] 32.8% | [2] -1.1% | [3] 10% | [4] 4.15% | [5] 7.25% | [6] 7.75%

COc1ccc(COC(=O)Nc2cccc(Cl)c2)cc1OC
inactive: [1] -11.5% | [2] 30% | [3] 20.1% | [4] -24.2% | [5] 30.8% | [6] 35.8%

CC1CCC(O)C(C(O)CC2CC(=O)NC(=O)C2)C1 (configuration not stated)
inactive: [1] 23.3% | [2] -3.3% | [3] 5.4% | [4] -21.7% | [5] 4% | [6] 3.45%

Cc1cc(N(CCC#N)CCC#N)ccc1N=Nc1cccc(C(=O)O)c1
inactive: [1] -40.4% | [2] -33.8% | [3] -10% | [4] -16.4% | [5] -33.8% | [6] -27.1%

CCCCCC(=O)O
inactive: [1] -20.2% | [2] -7.1% | [3] -42.1% | [4] 26.9% | [5] -38.9% | [6] 16.8%

O=C(Cc1nc2ccc(Cl)cc2[nH]c1=O)c1ccncc1
inactive: [1] -2.8% | [2] -11.6% | [3] -3.55% | [4] 8.1% | [5] -24.1% | [6] 20.8%

O=C(OCCCCCCCCOC(=O)c1ccc([N+](=O)[O-])cc1)c1ccc([N+](=O)[O-])cc1
inactive: [1] 14.6% | [2] 2.15% | [3] 12.2% | [4] 4.1% | [5] -5.4% | [6] 5.9%

CN=C(N)SCCSC(N)=NC
inactive: [1] -12.3% | [2] -18.2% | [3] 0.25% | [4] -13.5% | [5] 11.5% | [6] -5.15%

O=C1c2cc(O)c(O)cc2C(=O)c2cc3c(cc21)OCO3
inactive: [1] -38.2% | [2] -5.55% | [3] 1.4% | [4] -11.6% | [5] -8.3% | [6] -15.9%

C=CCC1=C(C)C(OC(=O)/C=C/c2ccco2)CC1=O (configuration not stated)
inactive: [1] 10.3% | [2] -5.2% | [3] 8.6% | [4] -5.5% | [5] 30.3% | [6] -0.2%

CC(=O)Oc1cccn(C)c1=O
inactive: [1] 18.6% | [2] 19.1% | [3] -6.35% | [4] 24.6% | [5] 32.5% | [6] 21.1%

N=C(N)SCCCN
inactive: [1] -1.7% | [2] -14.7% | [3] -3.6% | [4] 2.95% | [5] -36% | [6] 29.1%

CCCC(CCC)C(=O)OCC(=O)c1ccc(-c2ccccc2)cc1
inactive: [1] -1.4% | [2] -2.6% | [3] 5% | [4] -43.9% | [5] 2.7% | [6] -0.1%

Cc1ccc(S(=O)(=O)OCCOCCOc2ccc(C(C)(C)CC(C)(C)C)cc2)cc1
inactive: [1] 49.7% | [2] 1.05% | [3] 34% | [4] 4.3% | [5] 3.8% | [6] 27%

O=c1[nH]c(=O)n(C2CC(O)C(CO)O2)cc1OC/C=C/Cc1ccccc1 (configuration not stated)
inactive: [1] -22.1% | [2] -12.8% | [3] 0.95% | [4] 7.75% | [5] -10.4% | [6] -20.7%

CC(C)CCCC(C)C1CCC2C3=CCC4CC(=O)CCC4(C)C3CCC21C (configuration not stated)
inactive: [1] 30.9% | [2] -10.9% | [3] 4.65% | [4] 4.35% | [5] -1.2% | [6] 4.5%

C[C@@H](CO)OCOCc1ccccc1
inactive: [1] 7.5% | [2] -1.25% | [3] 4% | [4] 18.5% | [5] 7.3% | [6] 19.5%

O=C(NN(C(=O)c1ccc([N+](=O)[O-])cc1)c1ccccc1)c1ccc([N+](=O)[O-])cc1
inactive: [1] 3.1% | [2] 14.2% | [3] 14.1% | [4] 21.4% | [5] 12.8% | [6] 13.2%

CC(=O)c1ccc(OCc2ccccc2)cc1OCc1ccccc1
inactive: [1] 7% | [2] 4.5% | [3] -9.8% | [4] 11.7% | [5] 4.8% | [6] -18.6%
